Laboratory results published in PubChem BioAssay (NCATS).
Results filed as inconclusive are left out. Entries that show only a call come without a potency. A number with no mark means an inactive call. Active and inactive are the calls of the source. Calls follow the shape of the dose curve; as a rule, active = well fitted cell-killing curve with a large enough effect; inconclusive = small, poorly fitted or top-dose-only effect, or effect the other way; inactive = no such curve, though single readings can be large or run the other way.

Test: Viability qHTS for spleen associated tyrosine kinase inhibitor (SYKi) naive MV4-11 cells (AID 1963823); also: nearly all actives have a fitted effect of over 40% in size
Details: MV4-11 AML viability, CellTiter-Glo luminescence, 72 h; series mostly up to 45 µM
Summary of the method: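 qHTS, SYK inhibitor-naive MV4-11; 500 cells/well; 72 hr compound exposure, 37 C; CellTiter-Glo added, 10 min RT; luminescence read.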
Potency is read from the fitted curve at half-maximal effect.

SMILES | Potency | viability (% of control)
C=C1CC[C@H]2[C@@](C)(CCC(O)[C@@]2(C)CO)[C@@H]1CCC1=CCOC1=O (stereo not given in full) | inactive | –
CCCC(=O)c1cc(O)c(O)cc1O | inactive | –
Nc1nc(COC(=O)c2ccc([N+](=O)[O-])cc2)nc(Nc2ccccc2)n1 | inactive | –
CC[C@@H](O)C[C@@H]1C(C)=C[C@@H]2CCCC[C@@H]2[C@@]1(C)C(=O)O | inactive | –
C#CCCCn1cc(-c2cccc3c2N[C@@H](C)CC(=O)N3)cn1 | inactive | –
O=C1C[C@@H](c2ccc(O)cc2)Oc2cc(O)ccc21 | 11.6 µM (active) | –
COc1cc2c(cc1O)[C@H](c1ccc(O[C@@H]3O[C@H](CO)[C@@H](O)[C@H](O)[C@H]3O)c(OC)c1)[C@@H](CO)[C@](O)(CO)C2 | inactive | –
Cc1c(C(=O)Nc2ccc(N3CCC(N4CCOCC4)CC3)c(C#N)c2)cnn1-c1ccc(Cl)cc1 | 0.116 µM (active) | –
CC1(C)CCC(C)(C)c2cc3c(cc21)Sc1ccccc1N=C3c1ccc(C(=O)O)cc1 | inactive | –
Cc1ccc(Cl)cc1N(CC(=O)Nc1c(F)cccc1F)S(C)(=O)=O | 5.17 µM (active) | –
Cc1cc(O[C@@H]2O[C@H](COC(=O)CC(=O)O)[C@@H](O)[C@H](O)[C@H]2O)c(C(C)C)cc1O | inactive | –
CC/C(=C(\c1ccc(O)cc1)c1ccc(OCCNC)cc1)c1ccccc1 | inactive | –
Cc1ccccc1Sc1ccc(/C=C2\SC(=S)NC2=O)cc1[N+](=O)[O-] | inactive | –
CC(C)=CCC/C(C)=C/CO[C@@H]1O[C@H](CO)[C@@H](O)[C@H](O)[C@H]1O | inactive | –
CC1CCC2C(C(=O)O)=CC3C(O)C(C)(C)CC123 (stereo not given) | inactive | –
CC(=O)C1CCC(=O)N1Cc1ccccc1 (stereo not given) | inactive | –
C[C@@H]1CC[C@]2(C(=O)O)CC[C@]3(C)C(=CCC4[C@@]5(C)C[C@@H](O)[C@H](O)[C@@](C)(CO)C5CC[C@]43C)C2[C@H]1C (stereo not given in full) | inactive | –
CC(c1ncncc1F)C(O)(Cn1cncn1)c1ccc(F)cc1F (stereo not given) | inactive | –
CC(C)(O)C1CCC2(C)C3C(O)C4C(C13)C42CO (stereo not given) | inactive | –
CC1OC(O[C@H]2CC[C@@]3(C)C(CC[C@]4(C)C3CC=C3C5CC(C)(C)CC[C@]5(C(=O)OC5OC(CO)C(OC6OC(COC7OCC(O)C(O)C7O)C(O)C(O)C6O)C(O)C5O)CC[C@]34C)C2(C)C)C(O)C(O)C1OC1OCC(OC2OCC(O)C(O)C2O)C(O)C1O (stereo not given in full) | 0.155 µM (active) | –

SMILES | Potency | viability (% of control)
O=S1(=O)CCN(Cc2cc(NCC3CCOCC3)c3[nH]c(-c4ccccc4)cc3c2)CC1 | inactive | –
CC1=CC(=O)C2C(C)(C)CC(O)CC2(C)C1CO (stereo not given) | inactive | –
CC(=O)O[C@H]1[C@@]2(O)C[C@H](C)[C@H](OC(=O)c3ccccc3)[C@@H]2[C@@H](OC(=O)CO)[C@]2(OC(C)=O)C[C@H]3C(=O)C(C)(C)C[C@@H]3[C@@]1(C)[C@H]2OC(C)=O | inactive | –
C=C1CC[C@@H]2[C@](C)(CO)[C@H](O)CC[C@@]2(C)[C@@H]1CC(O)C1=CCOC1=O (stereo not given in full) | 9.04 µM (active) | –
COc1cc(C[C@@]2(O)CO[C@@H](c3ccc(O[C@@H]4O[C@H](CO)[C@@H](O)[C@H](O)[C@H]4O)c(OC)c3)[C@H]2CO)ccc1O | inactive | –
COc1cc2c(cc1O)C1(Cc3ccc4c(c3C1=O)OCO4)N(C)CC2 (stereo not given) | inactive | –
COc1cc(O)cc(C)c1C(=O)OC1C(CO)OC(OC2C(O)C(O)C(O)C(O)C2O)C(O)C1O (stereo not given) | inactive | –
COC(=O)Cn1nc(-c2cccc(OC)c2)c2ccccc21 | inactive | –
C/C(=C\CCC(C)CCO)C(=O)O[C@@H]1[C@@H](O)[C@H](OC2OC=C(C(=O)O)C3CCC(C)(O)C23)O[C@H](CO)[C@H]1O (stereo not given in full) | inactive | –
C[C@@H]1C[C@H](O)/C=C/[C@H](O)[C@@H](O)CC(=O)O1 | inactive | –
S=c1ssc2c1CCC2 | inactive | –
COc1cc(O[C@@H]2O[C@H](CO)[C@@H](O)[C@H](O)[C@H]2O)c(CCC(=O)OC[C@H]2O[C@@H](Oc3cc(OC)c(C4OC(=O)C(C)(O)C4O)cc3CCC(=O)O)[C@H](O)[C@@H](O)[C@@H]2O)cc1C1OC(=O)C(C)(O)C1O (stereo not given in full) | – | 77% [at 9.25 µM]
CC1=CC(=O)CC2C1(O)CCC(C)C21CC(c2ccoc2)OC1=O (stereo not given) | inactive | –
CC1CCC2(O1)C(C)(C)CC(O[C@@H]1O[C@H](CO[C@@H]3OC[C@](O)(CO)[C@H]3O)[C@@H](O)[C@H](O)[C@H]1O)CC2(C)O (stereo not given in full) | inactive | –
Fc1ccc(N2CCCCC2)c(NC(=S)c2ccncc2)c1 | 11.6 µM (active) | –
CCC(CC)C(=O)OC12C(OC(=O)C(C)C)C(C)C3(O)C(C=C(CO)CC4(O)C(=O)C(C)=CC43)C1C2(C)C (stereo not given) | 0.0282 µM (active) | –
Cc1nc2ccccc2c(-c2ccc3c4c(ccnc24)CCO3)c1[C@H](OC(C)(C)C)C(=O)O | inactive | –
C[C@H]1[C@H](C)CC[C@]2(C(=O)O)CC[C@]3(C(=O)O)C(=CCC4[C@@]5(C)CC[C@H](O[C@@H]6O[C@@H](C)[C@H](O)[C@@H](O)[C@H]6O)C(C)(C)C5CC[C@]43C)[C@H]12 (stereo not given in full) | inactive | –
C=CC1C(OC2OC(CO)C(O)C(O)C2O)OC=C(C(=O)OC)C1CC1CC(=O)CC(CCc2ccc(O)cc2)O1 (stereo not given) | inactive | –
C=C1CCC[C@]2(C)CC/C(=C(/CO)C(=O)OC)C[C@@H]12 | 20.6 µM (active) | –
